The structures appear in SMILES notation. Active and inactive are the calls of the source. Unless noted, no rule for the calls is given here.

Test [1] in a line: HepG2 liver cancer cell viability effects, profiling panel, resazurin fluorescence, 24 h, PK04 Diversity Set (AID 1172). Also: test concentration not given here. Particulars: higher = more signal.
Test [2] can be described thus: basal S. cerevisiae growth modulation, no modifier, primary screen, OD600, strain BY4716, 24 h, basal condition (AID 1173). As to conditions: OD600, 24 h, higher = more signal, called active from +8 up or from −8 down.
Test [3] can be described thus: MM1S myeloma cell viability, profiling panel, resazurin fluorescence, basal, 24 h, PK04 Diversity Set (AID 1174).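 Also: MM1S multiple myeloma cell line; test concentration not given here.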 As to conditions: higher = more signal, called active from +8 up or from −8 down. In general terms: Resazurin is reduced to fluorescent resorufin, in cell work by metabolically active cells.
Test [4] addresses Dihydroorotate dehydrogenase (quinone), mitochondrial (Plasmodium falciparum (isolate 3D7)) (UniProt Q08210). Kind of test: PfDHODH enzyme inhibitors, primary screen, biochemical, C-terminal His tag, absorbance 600 nm (AID 1175).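 Also: recombinant parasite enzyme with a five histidine tag at its C terminus; test concentration not given here.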 Particulars: DCIP absorbance 600 nm, higher = more signal, called active from +8 up or from −8 down.
The nature of test [5]: P. aeruginosa biofilm formation inhibitors, primary screen, strain PAO1, LB-PBS medium, absorbance 600 nm (AID 1176). Also: test concentration not given here. As to conditions: P. aeruginosa PAO1 growth/biofilm, A600, 12 h; higher = more signal.
Test [6] in a line: S. cerevisiae RM11-1a growth modifiers, primary screen, strain RM11-1a, OD600, basal, 24 h (AID 1177).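 Also: cultures grown under basal conditions with no added stressor; test concentration not given here.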 Particulars: OD600, 24 h, higher = more signal, called active from +8 up or from −8 down.
The nature of test [7]: E. coli acrAB mutant growth effects, primary screen, E. coli filamentation inducers, strain DRC39, OD650, 24 h (AID 1178).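 Also: growth measured as culture turbidity by optical density at 650 nm; test concentration not given here.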 As to conditions: higher = more signal, called active from +8 up or from −8 down.
A short description of test [8]: E. coli acrAB mutant growth effects, primary screen, E. coli filamentation inducers, strain DRC39, OD650, 48 h (AID 1179).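 Also: screen aims at cell division blockers that make cells filament.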 Particulars: E. coli DRC39 delta-acrAB growth, higher = more signal, called active from +8 up or from −8 down.
A short description of test [9]: RPMI8226 myeloma cell viability, profiling panel, resazurin fluorescence, basal, 24 h, PK04 Diversity Set (AID 1180).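 Also: RPMI8826 multiple myeloma cell line at 5000 cells per well; test concentration not given here.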 Particulars: higher = more signal.
In test [10] the target is E3 ubiquitin-protein ligase XIAP (Homo sapiens) (UniProt P98170). Kind of test: XIAP binders, primary screen, biophysical, small-molecule microarray, fluorescence 635 nm (AID 1181).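 Also: score merges 667 nm emission and signal to noise over triplicate slides.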 Particulars: small-molecule microarray binding, higher = more signal.
E3 ubiquitin-protein ligase XIAP (Homo sapiens), sequence (P98170 whole entry, looked up): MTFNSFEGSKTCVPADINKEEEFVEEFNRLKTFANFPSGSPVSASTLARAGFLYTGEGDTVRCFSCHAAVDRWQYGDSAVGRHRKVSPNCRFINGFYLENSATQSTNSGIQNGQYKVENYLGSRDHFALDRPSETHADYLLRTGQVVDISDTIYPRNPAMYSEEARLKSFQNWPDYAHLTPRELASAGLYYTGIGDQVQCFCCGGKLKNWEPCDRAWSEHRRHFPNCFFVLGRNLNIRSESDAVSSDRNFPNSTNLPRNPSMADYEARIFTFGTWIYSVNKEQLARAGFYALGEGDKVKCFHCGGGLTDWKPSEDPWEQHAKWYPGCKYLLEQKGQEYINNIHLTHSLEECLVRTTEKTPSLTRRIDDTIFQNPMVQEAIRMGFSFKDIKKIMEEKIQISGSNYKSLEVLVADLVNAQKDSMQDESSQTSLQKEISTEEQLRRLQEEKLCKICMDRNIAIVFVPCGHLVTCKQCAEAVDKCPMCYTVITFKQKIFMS

Dihydroorotate dehydrogenase (quinone), mitochondrial (Plasmodium falciparum (isolate 3D7)), sequence (Q08210 whole entry, looked up): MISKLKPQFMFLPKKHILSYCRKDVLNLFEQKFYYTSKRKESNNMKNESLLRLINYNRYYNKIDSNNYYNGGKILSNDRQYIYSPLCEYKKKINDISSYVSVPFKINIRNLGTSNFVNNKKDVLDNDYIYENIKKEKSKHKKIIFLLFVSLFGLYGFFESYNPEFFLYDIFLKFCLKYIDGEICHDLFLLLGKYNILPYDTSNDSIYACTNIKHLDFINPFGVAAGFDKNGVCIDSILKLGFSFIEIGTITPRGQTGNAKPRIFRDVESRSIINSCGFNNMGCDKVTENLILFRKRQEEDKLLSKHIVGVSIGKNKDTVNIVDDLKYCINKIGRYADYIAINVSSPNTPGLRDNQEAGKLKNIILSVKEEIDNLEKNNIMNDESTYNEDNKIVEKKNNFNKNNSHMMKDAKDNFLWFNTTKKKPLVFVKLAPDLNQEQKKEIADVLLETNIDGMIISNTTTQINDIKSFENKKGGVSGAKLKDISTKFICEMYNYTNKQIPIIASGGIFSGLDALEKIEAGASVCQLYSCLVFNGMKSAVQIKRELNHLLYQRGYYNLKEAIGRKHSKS

With `O=C1[C@H]2[C@H]3[C@H](O)[C@H](O)CC(=NO[C@@H]4O[C@H](CO)[C@@H](O)[C@H](O)[C@H]4O)[C@H]3CC[C@H]2C(=O)N1Cc1ccc2c(c1)OCO2`, the z-score in test [1] was 0.777; in [2], -0.159 (inactive); in test [3] it was 0.466 (inactive); in test [5] it was -0.249 (inactive); in test [6], 0.929 (inactive); in test [7] it was 0.76 (inactive). Also, the values for the z-score in test [8] and in [9] were 0.385 (inactive) and 0.367, respectively. In addition, the composite z-score was 0.461 (inactive) in [4] and -0.4 in test [10].

For the compound `CC(C)=CCCC(C)=CCON=C1C[C@@H](O)[C@@H](O)[C@@H]2[C@@H]3C(=O)N(C[C@@H]4CCCO4)C(=O)[C@@H]3CC[C@@H]12`, the z-score was 0.502 in test [1]; -0.242 (inactive) in [2]; -0.041 (inactive) in test [3]; -0.261 (inactive) in test [5]; 0.348 (inactive) in test [6]; 0.122 (inactive) in test [7]. The z-score was 0.511 (inactive) in test [8] and 0.424 in [9]. Also, the values for the composite z-score in test [4] and in test [10] were -0.111 (inactive) and -0.264, respectively.

Consider `CC(CCC(=O)OC[C@H]1O[C@H](C#Cc2ccccc2)C=C[C@@H]1Oc1ccc(C)cc1)=NOC[C@@H](O)COCc1ccco1`, for which the z-score in test [1] was -0.501; in test [2], 0.384 (inactive); in test [3], -1.39 (inactive); in test [5], 0.277 (inactive); in test [6], -0.0703 (inactive); in test [7], 0.564 (inactive). The z-score in test [8] was 0.895 (inactive); in test [9], 0.131. In addition, the composite z-score in test [4] is -1.24 (inactive); in test [10], -0.0454.

Consider `CCOc1ccc(N2C(=O)/C(=C/C=C/c3ccccc3OC)S(=O)(=O)C2c2cccc([N+](=O)[O-])c2)cc1` (stereo not given), for which the z-score in test [1] was 1.28; in test [2], -1.52 (inactive); in test [3] it was -2.33 (inactive); in test [5] it was 1.07 (inactive); in test [6] it was -1.44 (inactive); in [7], 0.777 (inactive). Besides, the z-score in test [8] was 0.765 (inactive); in [9], -0.548. The composite z-score in test [4] is -1.74 (inactive); in [10], 0.0264.

For `CCc1cc2c(nc1CC)CCN(CCC(C)=NOC[C@@H](O)[C@H]1O[C@@H]3OC(C)(C)O[C@@H]3[C@H]1O)C2`, the z-score in [1] was -0.595; in test [2], 0.0824 (inactive); in [3], -0.244 (inactive); in test [5] it was 0.535 (inactive); in test [6] it was -0.752 (inactive); in test [7] it was 0.548 (inactive). For the same compound, the z-score in test [8] is -0.953 (inactive); in test [9], -0.269. For the same compound, the values for the composite z-score in test [4] and in test [10] were -0.439 (inactive) and -0.365, respectively.

For the compound `COC(=O)CC=C[C@@H](C)[C@@H](C=NO[C@@H](C)c1cc(-c2c(C)cc(C)cc2C)no1)OC`, the z-score in test [1] was -0.295; in test [2], -0.408 (inactive); in test [3], -0.656 (inactive); in [5], -0.728 (inactive); in test [6], -0.357 (inactive); in test [7] it was -0.716 (inactive). Also, the z-score in [8] is -2.26 (inactive); in [9], 0.197. Besides, the figures for the composite z-score in test [4] and in test [10] were -2.58 (inactive) and -0.124, respectively.

With `CC(C)C[C@@H]1NC(=O)[C@H]2C[C@@H](C(=O)NCCCCCCN(C)C)[C@@H](c3cccc(OCCO)c3)N2C1=O`, the z-score in test [1] is -0.233; in test [2], -0.0693 (inactive); in test [3] it was -0.891 (inactive); in [5], -0.0059 (inactive); in test [6], -0.159 (inactive); in [7], 0.0442 (inactive). Besides, the z-score is 0.0484 (inactive) in test [8] and -0.992 in test [9]. Further, the results for the composite z-score in [4] and in test [10] were 0.344 (inactive) and 0.0753, respectively.

Regarding `COC(=O)[C@H](C)NC(=O)CCC1CC(OC(=O)NCc2ccc3c(c2)OCO3)CC2(CCCC(COC(=O)NCCOc3ccccc3)O2)O1` (stereo not given in full), the z-score in test [1] was 0.658; in [2], -0.565 (inactive); in test [3], -0.951 (inactive); in test [5], 0.875 (inactive); in test [6], -1.31 (inactive); in [7], -0.388 (inactive). Besides, the z-score is -0.915 (inactive) in test [8] and 0.891 in test [9]. The composite z-score in test [4] is -1.61 (inactive); in test [10], -0.105.

For the compound `CC(C)NC(=O)[C@@]1(C)c2ccccc2C(=O)N(Cc2cc(F)cc(C(F)(F)F)c2)[C@H]1c1ccc(CO)cc1`, the z-score in [1] was -0.0499; in test [2], 0.118 (inactive); in test [3], 0.0847 (inactive); in test [5] it was 0.897 (inactive); in test [6] it was -0.0826 (inactive); in [7], -0.0821 (inactive). Besides, the z-score in test [8] is -0.043 (inactive); in [9], -0.744. Also, the composite z-score in test [4] is 0.0724 (inactive); in [10], -0.157.

`CCCC[C@@H]1C[C@H]1[C@@H](NS(=O)(=O)c1cccc2cccnc12)c1ccc(-c2ccccc2)cc1`: the z-score is -0.279 in [1]; 0.444 (inactive) in test [2]; -0.251 (inactive) in test [3]; 0.411 (inactive) in test [5]; 0.269 (inactive) in [6]; -0.366 (inactive) in test [7]. Further, the figures for the z-score in test [8] and in test [9] were -0.166 (inactive) and -0.611, respectively. The values for the composite z-score in test [4] and in test [10] were -0.151 (inactive) and -0.0559, respectively.

Take `COCCOC(=O)N1C(=O)[C@@]2(c3cc(C#CCNC(N)=O)ccc31)[C@H](c1ccccc1OCCO)N1[C@H](c3ccccc3)[C@H](c3ccccc3)OC(=O)[C@H]1[C@@H]2C(=O)N1CCN(c2ncccn2)CC1`: the z-score was -0.0783 in test [1]; 0.353 (inactive) in [2]; -0.0546 (inactive) in [3]; 2.49 (inactive) in [5]; 0.733 (inactive) in test [6]; 0.924 (inactive) in [7]. Moreover, the z-score was 1.18 (inactive) in test [8] and 0.241 in test [9]. In addition, the composite z-score is -1.48 (inactive) in test [4] and -0.152 in test [10].

On to `CC(C)(C)N1C(=O)[C@H]2[C@H]3[C@H](O)[C@H](O)CC(=NOCc4ccccc4)[C@@H]3CC[C@H]2C1=O`, for which the z-score is -1.74 in test [1]; -0.245 (inactive) in test [2]; -0.637 (inactive) in [3]; 0.246 (inactive) in test [5]; -2.23 (inactive) in [6]; -0.474 (inactive) in [7]. The z-score is -0.0278 (inactive) in test [8] and -1.34 in [9]. Moreover, the composite z-score is -1.36 (inactive) in test [4] and -0.0735 in test [10].

With `C[C@H](c1ccccc1)N1C(=O)[C@H]2[C@@H]3C(=CC[C@H]2C1=O)C(=O)[C@H]1O[C@H]1[C@H]3O`, the z-score in [1] is -2.54; in [2], -3.82 (inactive); in test [3] it was -8.01 (active); in test [5] it was -0.993 (inactive); in test [6], -0.141 (inactive); in [7], 0.144 (inactive). The z-score in test [8] was 0.494 (inactive); in test [9] it was -5.33. The composite z-score in test [4] is -1.74 (inactive); in [10], 0.288.

(Values after PubChem BioAssay.)
